In the library only some 3.8% were active in any assay of this set; here they are far more common.
Wnt bcat act: Wnt/beta-catenin pathway activators, primary screen, cell-based, plate reader, single point; 300,000 compounds, 1.2% hits; activation, % at 9.35 µM; Wnt/beta-catenin reporter cell assay, activator; in the data active means activation above about 30%, passing the limit was not always enough; inconclusive means no clear call, values can overlap the other calls;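 further: 0% = neutral control wells and 100% = positive control wells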
MITF act: activators of MITF-driven TRPM1 promoter reporter, primary screen, cell-based, SK-MEL-5, luciferase, single point | SK-MEL-5 TRPM1-promoter luciferase, 24 h; % of positive control, neutral wells = 0 | activation, % at 12.5 µM | 300,000 compounds, 0.75% hits | AID 588334, 2011;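 active means mean activation of at least 80% with every replicate also reaching 80%; inconclusive means mean reaches 80% but some replicate falls short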;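 further: 0% = neutral control wells and 100% = parthenolide positive control wells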
HSF1 activator: HSF-1 activators, primary screen, NIH3T3-HGL cells, MG132 stress, luminescence, single point. NIH3T3-HGL HSF-1 luciferase reporter, 8 h; 100% = twice DMSO control signal. activation, % at 9 µM. 300,000 compounds, 1.7% hits. AID 504408, 2011;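 active means mean replicate activation of at least 50% with a set share of replicates each reaching 50%; inconclusive means only one of those two conditions met; inactive means mean below 50% and too few replicates reaching it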;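 further: 0% = median of the neutral control wells and 100% = twice that signal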
esBAF inh: Bmi1 luciferase reporter increase in mESCs, primary screen, esBAF inhibitor project, mouse ES cells, Bmi1 luciferase knock-in, single point | 24 h; 100% = twice the neutral-well signal | reporter increase, % at 12.5 µM | 350,000 compounds, 2% hits | AID 602393, 2012; in the data active means activation above about 40%; inconclusive means no clear call, values can overlap the other calls;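 further: 0% = median of the plate's neutral control wells and 100% = double that signal; a rise in the Bmi1 reporter signal indicates esBAF inhibition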
HSF1 inhib: HSF1 inhibitors in luciferase reporter cells, primary screen, cell-based, NIH3T3, luminescence. NIH3T3-HGL HSE-luciferase, MG132-induced, luminescence 8 h; active compounds read low. activity change, negative = inhibition, % at 7.5 µM (by protocol). 300,000 compounds, 0.77% hits. AID 2098, 2009;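 active means more than half of replicate wells show activity change below -50%, luminescence cut by over half; inconclusive means some wells, but at most half, below -50%; inactive means no replicate well below -50%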;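 further: luciferase reports HSF-1 transcriptional activity via heat shock element; 0% = median of DMSO wells and -100% = zero luminescence signal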
The depositor's hits bear a star; ? = inconclusive; · = no result given.

SMILES | Wnt bcat act | MITF act | HSF1 activator | esBAF inh | HSF1 inhib
Cn1cc(CCNC(=O)c2ccc3nc(Cc4ccccc4F)oc3c2)cn1 | 33* | 125* | 35 | 75* | 27
CO[C@@H]1CN(C)C(=O)c2ccc(NC(=O)C3CCOCC3)cc2OC[C@H](C)N(C(=O)c2ccccc2)C[C@H]1C | · | · | · | -3 | ·
Cc1ccc(NC(=O)N2CCCC2C(=O)NCC2CCCCC2)cc1 (stereo not given) | -1 | · | -92 | -8 | -89*
CO[C@@H]1CN(C)C(=O)c2ccc(NS(=O)(=O)c3ccccc3C)cc2OC[C@@H](C)NC[C@@H]1C | · | · | · | 2 | ·
NC(=O)c1ccccc1N/C=C/C(=O)c1cccs1 | · | 35 | 15 | -8 | 21
Cc1noc(C)c1S(=O)(=O)N(C)C[C@@H]1Oc2ccc(NC(=O)NC3CCCCC3)cc2CC(=O)N([C@@H](C)CO)C[C@@H]1C | · | · | · | 3 | ·
C=CCn1c(SCc2c(C)noc2C)nc2sc(C)c(C)c2c1=O | -10 | -10 | 119* | -11 | 61
C[C@H]1CN([C@@H](C)CO)C(=O)Cc2cc(NS(=O)(=O)c3ccc(Cl)cc3)ccc2O[C@H]1CN(C)C(=O)Nc1ccc2c(c1)OCO2 | · | · | · | 1 | ·
O=C(N/N=C/c1cccc2ccccc12)c1cccs1 | 34* | 56 | 32 | 67* | 16
O=C(Nc1cc(Cl)ccc1O)c1cc(-c2ccco2)on1 | 30 | 74 | -7 | 67* | -3
N#Cc1ccccc1OCC(=O)N1N=C(c2cccs2)CC1c1ccco1 (stereo not given) | 14 | 26 | · | 70* | ·
COc1ccc(-c2c(C)nn(-c3ccccc3)c2N)cc1 | 13 | 103* | 40 | 63* | 17
CC=Cc1ccc2n(c1=O)C[C@H]1[C@H](CO)[C@@H](C(=O)NCCC)N(Cc3ccccn3)[C@@H]21 (mixture of isomers) | · | · | · | -1 | ·
c1ccc(SCc2nc3ccccc3s2)nc1 | -3 | 29 | 29 | 37 | 19
COc1ccc(-c2csc(-c3ccccc3)n2)c(OC)c1 | 13 | 86* | 54* | · | 17
CCCNC(=O)Nc1ccc2c(c1)OC[C@@H](C)N(CCC(F)(F)F)C[C@H](C)[C@@H](OC)CN(C)C2=O | · | · | · | -4 | ·
COc1ccc(NC(=O)N(Cc2ccc3c(c2)OCO3)C2CC(=O)N(c3ccc(OC)cc3)C2=O)cc1 (stereo not given) | · | 13 | -17 | -9 | -1
COc1cccc2sc(Nc3nc(-c4ccccn4)cs3)nc12 | -4 | -53 | 128* | ? | 100
CC1CCc2nc(/C(C#N)=C/c3cccnc3)sc2C1 (stereo not given) | · | 85* | 126* | · | 102
COc1ccc(C2=NC(c3ccccc3)CO2)cc1 (stereo not given) | · | · | 25 | · | 11
O=c1c2ccccc2ncn1CCOc1ccccc1[N+](=O)[O-] | 4 | 54 | 28 | 67* | 8
C[C@@H]1CCCCO[C@@H](CN(C)C(=O)Nc2ccc(F)cc2)[C@H](C)CN([C@@H](C)CO)C(=O)c2cc(NC(=O)Nc3ccc4c(c3)OCO4)ccc2O1 | · | · | · | 6 | ·
Cc1noc(C)c1S(=O)(=O)Nc1cccc2c1O[C@@H](CN(C)Cc1ccc(C(=O)O)cc1)[C@@H](C)CN([C@H](C)CO)C2=O | · | · | · | -3 | ·
CCN(CC)c1ccc(/C=N/NC(=O)c2ccc(Br)o2)cc1 | 0 | 116* | 19 | · | 18
O=C(NC(=S)Nc1cccc2cccnc12)c1ccccc1 | · | 0 | 31 | 26 | 14
SMILES | Wnt bcat act | MITF act | HSF1 activator | esBAF inh | HSF1 inhib
Cc1nnc(N/N=C/c2cc(C)n(-c3ccc(F)cc3)c2C)n1N | 3 | 7 | -96 | · | -96*
Cc1ccc(-c2ccnc(-c3ccc(O)cc3)n2)cc1 | 28 | 22 | 65* | · | 23
CCc1ccc(C(=O)Cn2ncc(Cl)c(Cl)c2=O)cc1 | · | -57 | -80 | 13 | -80*
CCc1ccc(NC(=S)N2CCCC2)cc1 | 21 | 41 | · | 49* | ·
C[C@H]1CN([C@@H](C)CO)C(=O)c2cccc(NS(=O)(=O)c3ccc(F)cc3)c2O[C@H]1CN(C)CC1CCCCC1 | · | · | · | 5 | ·
Cc1ccc2nc(SCC(=O)c3ccccc3)nc(=O)n2c1 | 12 | 71 | 30 | 68* | 20
CCCNC(=O)Nc1ccc2c(c1)C(=O)N(C)C[C@H](OC)[C@@H](C)CN(C(=O)C1CCCCC1)[C@@H](C)CO2 | · | · | · | 0 | ·
CCC(=O)Nc1ccc2c(c1)OC[C@H](C)N(Cc1cncnc1)C[C@@H](C)[C@@H](OC)CN(C)C2=O | · | · | · | 5 | ·
Cc1cc(C(=O)CSc2nc3ccccc3o2)c(C)n1C1CC1 | · | · | 63* | 36 | 18
O=C(CN1C(=O)NC2(CCCCCC2)C1=O)c1ccc2c(c1)OCCO2 | 67* | · | 43 | 37 | 30
CCOC(=O)C1=C(C)NC2=C(C(=O)CC(c3ccc(OC)c(OC)c3)C2)C1c1ccc(C)o1 (stereo not given) | · | -1 | · | -11 | ·
Cc1cc(OCC(=O)Nc2sc3c(c2C#N)CC(C)(C)NC3(C)C)c(C(C)C)cc1Cl | -4 | -1 | -65 | -12 | -55*
C[C@H](CO)N1C[C@H](C)[C@H](CN(C)C(=O)Nc2ccccc2)Oc2ccc(NC(=O)Nc3ccc(F)cc3)cc2C1=O | · | · | · | 1 | ·
C[C@H](CO)N1C[C@H](C)[C@H](CN(C)S(=O)(=O)c2ccccc2F)Oc2ncc(C#Cc3cccnc3)cc2C1=O | · | · | · | -1 | ·
NC(=O)c1ccc(-c2noc(-c3ccccc3F)n2)cc1 | 19 | 57 | · | 5 | ·
CC(Cc1cccnc1)NC(=O)c1cc(COc2c(F)cccc2F)on1 (stereo not given) | 1 | -2 | -1 | · | 5
c1ccc(-n2cnnc2SCc2nc3ccccc3s2)cc1 | 51* | · | 15 | 36 | 15
O=C(Nc1ccc(CN2CCOCC2)cc1)c1ccc(Cl)cc1 | 12 | 47 | 24 | 44* | 15
C[C@@H]1CN([C@H](C)CO)C(=O)c2cc(NC(=O)c3ccncc3)ccc2O[C@@H]1CN(C)C(=O)Nc1ccc2c(c1)OCO2 | · | · | · | 2 | ·
CC(=O)Nc1nc(COc2ccccc2)cs1 | · | 73 | -4 | 10 | 11
O=C(Oc1ccccc1/C=C\C(=O)c1cc2ccccc2o1)c1ccccc1 | 53* | 12 | 366* | · | 289
Cc1[nH]n(-c2ccccc2)c(=O)c1/C=N/N1C(=O)c2ccc3c4c(ccc(c24)C1=O)CC3 | -2 | -11 | 75* | -7 | 34
Cc1noc(C)c1S(=O)(=O)Nc1ccc2c(c1)C(=O)N([C@@H](C)CO)C[C@H](C)[C@H](CN(C)Cc1ccccc1)OCCCC[C@@H](C)O2 | · | · | · | -2 | ·
Cc1ccccc1Nc1nc(N)c2ccccc2n1 | 40* | 29 | · | -20 | ·
O=C(C[C@H]1CC[C@H]2[C@@H](COC[C@@H](O)CN2C(=O)c2ccccn2)O1)N1CCN(c2ccccc2)CC1 | · | · | · | 2 | ·
COc1cc(NC(=O)COC(=O)c2ccc(C)c(S(=O)(=O)N3CCCCC3)c2)c(C)cc1[N+](=O)[O-] | -4 | -3 | 64* | -5 | 21

Source: PubChem
